Source: PubChem BioAssay AID1159580 (chemical genetic matrix, 2015)
Hit rate of the full screen: of about 5,500 compounds, about 2,000 (36%) were called active. About 18% were inconclusive and are not listed. No stated cut-off is given here; in the data, active means normalized growth mostly below about 0.91 (no sharp cut-off); inconclusive means no clear call, values can overlap the other calls; inactive means mostly above about 0.92. The list shows a part of the results.

Assay: chemical genetic growth profiling, strain panel (AID 1159580);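 further: tested at 20 µM; growth read once vehicle control cultures reached saturation at 30 °C; 1 = growth at the plate median or of vehicle wells; lower values mean less growth of the strain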
Settings: S. cerevisiae deletion strains, growth OD

Measured: normalized growth

c1ccc2nc(N3CCNCC3)ccc2c1
inactive: locus YAL013W, strain DEP1, hits give low values 0.992 | locus YAL021C, strain ccr4, hits give low values 0.997 | locus YAL026C, strain drs2, hits give low values 0.989 | locus YAL030W, strain snc1, hits give low values 0.999 | locus YAL040C, strain CLN3, hits give low values 1.02 | locus YBL061C, strain skt5, hits give low values 1.01 | locus YBR009C, strain hhf1, hits give low values 1.01 | locus YBR023C, strain chs3, hits give low values 1.01 | locus YBR171W, strain sec66, hits give low values 0.985 | locus YBR231C, strain swc5, hits give low values 1.02 | locus YBR279W, strain paf1, hits give low values 1.01 | locus YCL011C, strain gbp2, hits give low values 0.97 | locus YCL016C, strain dcc1, hits give low values 1.01 | locus YCL061C, strain MRC1 (second series), hits give low values 1 | locus YCL061C, strain MRC1, hits give low values 0.981 | locus YCL069W, strain vba3, hits give low values 0.982 | locus YCR088W, strain abp1, hits give low values 0.984 | locus YDL005C, strain med2, hits give low values 1.01 | locus YDL040C, strain nat1, hits give low values 1.01 | locus YDR001C, strain nth1, hits give low values 0.982 | locus YDR069C, strain doa4, hits give low values 0.975 | locus YDR137W, strain rgp1, hits give low values 1.09 | locus YDR159W, strain sac3, hits give low values 0.985 | locus YDR195W, strain ref2 1.01 | locus YDR297W, strain sur2, hits give low values 1 | locus YDR334W, strain swr1, hits give low values 1.01 | locus YDR335W, strain msn5, hits give low values 1 | locus YDR363W, strain ESC2, hits give low values 0.97 | locus YDR392W, strain spt3, hits give low values 0.976 | locus YEL003W, strain gim4, hits give low values 0.971 | locus YEL037C, strain rad23, hits give low values 0.987 | locus YEL061C, strain CIN8 (second series), hits give low values 0.988 | locus YER002W, strain NOP16, hits give low values 1.03 | locus YER015W, strain faa2, hits give low values 0.995 | locus YER016W, strain bim1, hits give low values 1.01 | locus YER111C, strain swi4, hits give low values 0.99 | locus YER155C, strain BEM2 (second series), hits give low values 0.957 | locus YFR010W, strain ubp6, hits give low values 0.985 | locus YGL167C, strain pmr1, hits give low values 1.01 | locus YGL173C, strain kem1, hits give low values 1.01 | locus YGL227W, strain vid30, hits give low values 0.979 | locus YGL240W, strain doc1, hits give low values 0.998 | locus YGL253W, strain hxk2, hits give low values 1.01 | locus YGR078C, strain PAC10, hits give low values 1.01 | locus YHR013C, strain ard1, hits give low values 0.966 | locus YHR027C, strain rpn1, hits give low values 1.01 | locus YHR030C, strain SLT2, hits give low values 0.982 | locus YHR079C, strain IRE1, hits give low values 0.993 | locus YHR142W, strain chs7, hits give low values 0.968 | locus YJL092W, strain hpr5, hits give low values 0.978 | locus YJL095W, strain BCK1 (second series), hits give low values 1.01 | locus YJL095W, strain BCK1, hits give low values 0.999 | locus YJL115W, strain asf1, hits give low values 0.994 | locus YJL129C, strain trk1, hits give low values 0.947 | locus YJL154C, strain vps35, hits give low values 0.977 | locus YJL164C, strain tpk1, hits give low values 1.01 | locus YJL166W, strain qcr8, hits give low values 1.01 | locus YJL187C, strain SWE1, hits give low values 1 | locus YJR066W, strain TOR1, hits give low values 0.962 | locus YKL160W, strain elf1, hits give low values 1 | locus YKR026C, strain gcn3, hits give low values 0.981 | locus YKR091W, strain srl3, hits give low values 1 | locus YLL001W, strain dnm1, hits give low values 1.01 | locus YLL026W, hits give low values 1 | locus YLL041C, strain sdh2, hits give low values 1.01 | locus YLR027C, strain aat2, hits give low values 1 | locus YLR113W, strain HOG1, hits give low values 1.01 | locus YLR221C, strain rsa3, hits give low values 1 | locus YLR258W, strain gsy2, hits give low values 1.01 | locus YLR262C, strain YPT6 (second series), hits give low values 1.03 | locus YLR320W, strain mms22, hits give low values 1.02 | locus YLR342W, strain FKS1, hits give low values 1.02 | locus YLR357W, strain rsc2, hits give low values 1.04 | locus YLR370C, strain arc18, hits give low values 1.01 | locus YLR384C, strain iki3, hits give low values 1.01 | locus YML120C, strain ndi1, hits give low values 1 | locus YMR058W, strain fet3, hits give low values 0.989 | locus YMR125W, strain sto1, hits give low values 0.99 | locus YMR129W, hits give low values 0.99 | locus YMR205C, strain PFK2, hits give low values 1 | locus YMR231W, strain pep5, hits give low values 1.01 | locus YMR307W, strain GAS1, hits give low values 1.01 | locus YNL071W, strain lat1, hits give low values 0.999 | locus YNL128W, strain TEP1, hits give low values 1.01 | locus YNL153C, strain GIM3, hits give low values 0.958 | locus YNL175C, strain NOP13, hits give low values 1.02 | locus YNL183C, strain NPR1, hits give low values 0.95 | locus YNL197C, strain WHI3, hits give low values 0.998 | locus YNL209W, strain ssb2, hits give low values 0.998 | locus YNL224C, strain SQS1, hits give low values 1.01 | locus YNL248C, strain rpa49, hits give low values 0.996 | locus YNL322C, strain KRE1 (second series), hits give low values 1 | locus YNR049C, strain mso1, hits give low values 1 | locus YOR001W, strain rrp6, hits give low values 0.995 | locus YOR070C, strain gyp1, hits give low values 1 | locus YOR080W, strain dia2, hits give low values 1 | locus YOR083W, strain WHI5 (second series), hits give low values 1.02 | locus YOR083W, strain WHI5, hits give low values 1.01 | locus YOR106W, strain vam3, hits give low values 1.01 | locus YOR231W, strain MKK1, hits give low values 0.99 | locus YOR265W, strain rbl2, hits give low values 1 | locus YOR270C, strain vph1, hits give low values 0.987 | locus YOR290C, strain snf2, hits give low values 0.975 | locus YPL051W, strain arl3, hits give low values 1.02 | locus YPL055C, strain LGE1, hits give low values 0.988 | locus YPL078C, strain atp4, hits give low values 0.984 | locus YPL106C, strain sse1, hits give low values 1 | locus YPL240C, strain hsp82, hits give low values 1.01 | locus YPL256C, strain CLN2, hits give low values 0.988
